Settings in all cases: concentration: 1 μM,replicates: in singlicate; n = 1
In assay [1] the test system is PLK2.
Assay [2] has as its system PLK3.
Assay [3] deals with PLK4.
Assay [4] has as its system PRKCD.
The test system of assay [5] is PRKCE.
Assay [6] has as its system PRKCH.
Assay [7] deals with PRKCI.
Assay [8] relates to PRKCQ.
The subject of assay [9] is PRKD1.
In assay [10] the test system is PRKD2.

The structures appear in SMILES notation.
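Note: KINOMEscan kinase panel screen.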

Turning to `CCN(CC)CCOc1ccc(Nc2ncc3cc(-c4c(Cl)cccc4Cl)c(=O)n(C)c3n2)cc1` [SB-601273], the “%Inh” value in [1] was 27%; in assay [2], 52%; in assay [3], 30%; in [4], 0%; in [5] it was 22%; in [6], 0%. Moreover, the “%Inh” value in assay [7] was 26%; in assay [8] it was 27%; in assay [9], 93.3%; in assay [10], 93.6%.

Consider `C[C@@H](Oc1cc(-c2cnn(C3CCNCC3)c2)cnc1N)c1c(Cl)ccc(F)c1Cl`, for which the “%Inh” value in [1] is listed as 17%; in assay [2] it was 17%; in assay [3], 88%; in assay [4] it was 20%; in assay [5], 2%; in assay [6], 0%. In addition, the “%Inh” value in assay [7] turned out to be 24%; in assay [8] it was 26%; in assay [9], 61%; in assay [10], 31%.

`Cl.Cl.NC[C@H](CC1CCCCC1)NC(=O)c1cc(Br)c(-c2ccnc3[nH]ccc23)s1` [GSK1581427]: the “%Inh” value in assay [1] is 0%; in [2], 0%; in assay [3] it was 15%; in assay [4], 99.5%; in assay [5], 96.6%; in assay [6], 97.7%. Also, the “%Inh” value stood at 0% in [7], 90.2% in [8], 64% in assay [9] and 67% in assay [10].

Turning to `Cc1ccc(-n2nc(C(C)(C)C)cc2NC(=O)Nc2ccc(OCCN3CCOCC3)c3ccccc23)cc1` [GW839464], the “%Inh” value worked out at 0% in assay [1]; 0% in [2]; 2% in assay [3]; 21% in assay [4]; 15% in assay [5]; 0% in assay [6]. Moreover, the “%Inh” value is given as 20% in assay [7], 0% in assay [8], 0% in assay [9] and 20% in assay [10].

Take `O=C(NCCCN1CCOC1=O)c1cnc(NCc2cc(Cl)ccc2Cl)nc1NC1CCCC1`: the “%Inh” value in assay [1] stood at 0%; in assay [2] it was 4%; in assay [3], 17%; in [4], 3%; in assay [5], 14%; in assay [6], 8%. For the same compound, the “%Inh” value in [7] is reported as 23%; in [8], 0%; in [9], 23%; in assay [10], 0%.

Turning to `Cc1ccc2c(-c3ccncc3)c(-c3ccc(F)cc3)nn2c1.Cl` [GW461484], the “%Inh” value in assay [1] is reported as 0%; in assay [2], 0%; in assay [3], 0%; in assay [4], 8%; in assay [5] it was 8%; in assay [6], 0%. For the same compound, the “%Inh” value is 28% in [7], 21% in assay [8], 34% in assay [9] and 55% in [10].

`C[C@@H]1CCN(C(=O)CC#N)C[C@@H]1N(C)c1ncnc2[nH]ccc12`: the “%Inh” value is on record as 0% in assay [1]; 0% in [2]; 0% in assay [3]; 18% in assay [4]; 45% in [5]; 12% in [6]. The “%Inh” value in assay [7] amounted to 5%; in [8], 0%; in assay [9], 0%; in assay [10], 0%.

For `Cc1cc2cn[nH]c2cc1-c1cccc2c(N)c(C(N)=O)nnc12`, the “%Inh” value in [1] is given as 5%; in assay [2], 0%; in assay [3] it was 51%; in assay [4], 5%; in assay [5], 4%; in [6], 7%. The “%Inh” value in [7] is on record as 23%; in [8], 21%; in [9], 86%; in assay [10], 89%.

Consider `C[C@H]1Oc2cc(cnc2N)-c2c(nn(C)c2C#N)CN(C)C(=O)c2ccc(F)cc21`, for which the “%Inh” value in assay [1] came to 0%; in assay [2], 0%; in [3], 97.9%; in assay [4], 15%; in [5], 0%; in assay [6], 12%. The “%Inh” value in [7] was 21%; in assay [8], 12%; in [9], 0%; in assay [10] it was 12%.

For `Nc1nc(Nc2ccccc2)cc(-c2ccc3c(N)n[nH]c3c2)n1` [GSK2225749], the “%Inh” value amounted to 0% in [1]; 0% in [2]; 6% in [3]; 8% in assay [4]; 0% in assay [5]; 0% in [6]. Also, the “%Inh” value in assay [7] is 20%; in assay [8], 0%; in assay [9] it was 0%; in [10] it was 0%.

Turning to `CN(C)CC(O)COc1ccc(Nc2nccc(-c3cnn4nc(N5CCOCC5)ccc34)n2)cc1` (stereo not shown) [GW767488], the “%Inh” value was found to be 28% in [1]; 35% in [2]; 63% in assay [3]; 14% in assay [4]; 0% in assay [5]; 0% in assay [6]. For the same compound, the “%Inh” value stood at 36% in assay [7], 21% in [8], 93.7% in assay [9] and 98.2% in assay [10].

For `CCn1c(-c2nonc2N)nc2c(C#CC(C)(C)O)nc(OCCN)cc21.Cl.Cl` [GSK902056], the “%Inh” value in assay [1] stood at 0%; in [2], 0%; in [3], 3%; in assay [4], 81%; in assay [5], 97.9%; in [6] it was 96.5%. The “%Inh” value in assay [7] came out at 20%; in assay [8], 89%; in [9], 14%; in assay [10], 14%.

As for `C=CC(=O)Nc1cc2c(Nc3ccc(F)c(Cl)c3)ncnc2cc1OCCCN1CCOCC1` [GW781483], the “%Inh” value in assay [1] turned out to be 0%; in assay [2] it was 0%; in [3] it was 26%; in [4], 0%; in assay [5] it was 30%; in assay [6], 0%. In addition, the “%Inh” value in assay [7], in [9] and in assay [10] was 0% in each case.

Turning to `Cc1n[nH]c2ccc(-c3cc(OC[C@@H](N)Cc4ccccc4)cnc3-c3ccoc3)cc12.O=C(O)C(F)(F)F.O=C(O)C(F)(F)F` [GSK507358], the “%Inh” value in assay [1] was 0%; in [2] it was 0%; in assay [3] it was 0%; in [4] it was 99.8%; in assay [5] it was 95.5%; in assay [6] it was 95.9%. Also, the “%Inh” value stood at 33% in assay [7], 95.4% in [8], 91.4% in assay [9] and 99.2% in assay [10].

For the origin of these results see PMC5540273 (PLoS ONE, 2017).
